Test results published in PubChem BioAssay (EPA / NIEHS).
Where “and” joins values, the source holds several entries; their conditions need not be identical. Equal entries are not always repeated. Calls of active or inactive are those of the source. The calls were made as follows: active = hit-call score of the fitted dose curve at least 0.9, where 1 is the maximum; inactive = score below 0.9.

read-out: Collagen III, COL3A1 (gene 1281); test: BSK_MyoF_CollagenIII: BioMAP Diversity Plus: MyoF Assay for Collagen III Biomarker Activity (AID 2284239); settings: primary human lung fibroblasts
Method: BSK_MyoF is a cell-based, multiplexed-readout assay that uses lung fibroblasts, […], with measurements taken at 24 hours after chemical dosing in a microplate: 96-well plate.BSK_MyoF_CollagenIII is an assay component measured in the BSK_MyoF assay. It measures Collagen III antibody related to regulation of gene expression using ELISA technology.Data from the assay component BSK_MyoF_CollagenIII was analyzed at the endpoint, BSK_MyoF_CollagenIII, in the positive analysis fitting direction relative to DMSO as the negative control and baseline of activity. Using a type of binding reporter, gain or loss-of-signal activity can be used to understand protein changes. To generalize the intended target to other relatable targets, this assay endpoint is annotated to the 'cell adhesion molecules' intended target family, where the subfamily is 'collagen'.
The levels of cell surface (or secreted, indicated by the prefix "s") biomarker endpoints were measured by ELISA. Overt cytotoxicity to cells in confluent adherent cultures (all systems other than the BT system) was assessed by measuring total protein levels using sulforhodamine B (SRB) staining in parallel cultures at the time of biomarker measurements, indicated as SRB endpoints. For proliferation assays for adherent cell types, individual cell types are cultured at sub-confluence and relative cell numbers quantified by SRB staining at time points optimized for each system (48 h: 3C and CASM3C systems; 72 h: BT and HDF3CGF systems; 96 h: SAg system). SRB was performed by staining cells with 0.1% SRB after fixation with 10% TCA and reading wells at 560 nm.Viability and proliferation of PBMC (T cells) was quantified by Alamar Blue reduction for the SAg and BT systems. For PBMC viability (referred to as PBMC Cytotoxicity within the assay endpoint names), cells were plated (75,000/well in a 96-well plate) and then chemical samples added for 1 h before addition of activators, SEB and TSST-1 (20 ng/mL final concentration each). Cells were incubated for 90 h. Then, Alamar Blue (20 uL/well) (Invitrogen, Cat DAL1100) was added for 6 h, and the plates were read with a fluorescence microplate reader at 546/580 nm (excitation/emission). For PBMC proliferation, cells were plated and activated as above but incubated for only 16 h prior to addition of Alamar Blue. Plates were read after 6 h.

| Compound | outcome | AC50 |
| --- | --- | --- |
| NC(=O)C(F)(F)C(F)(F)C(F)(F)F | inactive |  |
| Brc1nc2ccccc2s1 | inactive |  |
| O=S(=O)(O)CCC(F)(F)C(F)(F)C(F)(F)C(F)(F)F | inactive |  |
| CCN(CC)c1ccc(N=Nc2ccccc2)cc1 | inactive |  |
| Nc1cc([N+](=O)[O-])cc(Cl)c1O | inactive |  |
| O=S(=O)(Cl)C(F)(F)C(F)(F)C(F)(F)C(F)(F)C(F)(F)C(F)(F)C(F)(F)C(F)(F)F |  | 30 µM (active) and 41.1 µM (active) |
| CCOC(=O)CC(=O)C(F)(F)C(F)(F)F | inactive |  |
| O=C(O)C(F)(F)C(F)(F)C(F)(F)C(=O)O | inactive |  |
| CN(C(=O)C(F)(F)C(F)(F)C(F)(F)F)[Si](C)(C)C | inactive |  |
| FC(F)(F)C(F)(F)C(F)(F)C(F)(F)C(F)(F)C(F)(F)C(F)(F)CCI | inactive |  |
| OCC(F)(F)C(F)(F)C(F)(F)C(F)(F)C(F)(F)C(F)(F)CO | inactive |  |
| O=C(O)C(F)(F)C(F)(F)C(F)(F)OC(F)(F)F | inactive |  |
| O=S(=O)(O)CCC(F)(F)C(F)(F)C(F)(F)C(F)(F)C(F)(F)C(F)(F)C(F)(F)C(F)(F)F | inactive |  |
| O=C1c2c(O)ccc(Nc3ccc(CCO)cc3)c2C(=O)c2c([N+](=O)[O-])ccc(O)c21 |  | 30.2 µM (active) |
| O=C=Nc1cccc2c(N=C=O)cccc12 | inactive |  |
| C=CC(=O)OCC(F)(F)C(F)(F)C(F)(F)C(F)(F)C(F)(F)C(F)(F)C(F)(F)C(F)F | inactive |  |
| CCOC(C=C(C)CCC=C(C)C)OCC |  | 20 µM (active) |
| O=S(=O)(OCC(F)(F)F)C(F)(F)C(F)(F)C(F)(F)C(F)(F)F | inactive |  |
| O=C(O)C(F)(F)C(F)(F)C(F)(F)C(F)(F)C(F)(F)C(F)(F)C(F)F | inactive |  |
| OCC(F)(F)C(F)(F)C(F)(F)C(F)(F)C(F)(F)C(F)(F)C(F)(F)C(F)(F)CO |  | 37.1 µM (active) and 45.7 µM (active) |

| Compound | outcome | AC50 |
| --- | --- | --- |
| Cc1cc(C)c(O)c(C(C)(C)C)c1 |  | 30.5 µM (active) |
| NCC(F)(F)C(F)(F)C(F)(F)C(F)(F)C(F)(F)C(F)(F)C(F)(F)C(F)(F)F | inactive |  |
| C[Si](Cl)(Cl)CCC(F)(F)C(F)(F)C(F)(F)C(F)(F)C(F)(F)C(F)(F)F | inactive |  |
| FC(F)(F)C(F)(F)C(F)(F)CC1CO1 (stereo not given) | inactive |  |
| CC(C)CCCC(C)CCO (stereo not given) |  | 35.3 µM (active) |
| NC(=O)C(F)(F)C(F)(F)C(F)(F)C(F)F | inactive |  |
| O=C(O)C(F)(F)C(F)(F)C(F)(F)OC(F)(C(F)(F)F)C(F)(F)F | inactive |  |
| O=C(c1ccccc1)c1ccc(O)cc1O | inactive |  |
| O=C1C=CC(=O)N1c1ccc(Cc2ccc(N3C(=O)C=CC3=O)cc2)cc1 |  | 3.46 µM (active) |
| NCC(F)(F)C(F)(F)C(F)(F)C(F)(F)C(F)(F)C(F)(F)F | inactive |  |
| Cc1cnccn1 | inactive |  |
| OCCCCC(F)(F)C(F)(F)C(F)(F)C(F)(F)F | inactive |  |
| COC(F)(C(F)F)C(F)(F)F (stereo not given) | inactive |  |
| CC(C)(C)c1cc(CCC(=O)NCCCCCCNC(=O)CCc2cc(C(C)(C)C)c(O)c(C(C)(C)C)c2)cc(C(C)(C)C)c1O | inactive |  |
| CC1=CC2C3C=CC(C3)C2C1C (stereo not given) | inactive |  |
| O=C(Cl)C(F)(F)C(F)(F)C(F)(F)C(F)(F)C(F)(F)C(F)(F)C(F)(F)F | inactive |  |
| Cc1ccc(O)c(-n2nc3ccccc3n2)c1 | inactive |  |
| CCN(CC)c1ccc(C=O)cc1 | inactive |  |
| CNS(=O)(=O)C(F)(F)C(F)(F)C(F)(F)C(F)(F)C(F)(F)C(F)(F)C(F)(F)C(F)(F)F | inactive |  |
| CO[Si](C)(CCC(F)(F)C(F)(F)C(F)(F)C(F)(F)C(F)(F)C(F)(F)F)OC | inactive |  |
